Measurements from PubChem BioAssay.
Active and inactive are the calls of the source.

Key:
[1] = A549 cell viability effects, profiling panel, calcein-AM fluorescence, 48 h, basal (AID 1162); details: higher = more signal
[2] = adipocyte viability effects, profiling panel, cell-based, 3T3-L1 adipocytes, calcein-AM fluorescence, 48 h, basal (AID 1163); details: 3T3-L1 adipocytes viability, higher = more signal
[3] = HepG2 cell viability effects, profiling panel, calcein-AM fluorescence, 48 h, basal (AID 1164); details: higher = more signal
[4] = MM1S cell viability effects, profiling panel, calcein-AM fluorescence, 48 h, basal (AID 1165); details: higher = more signal;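 also: viability of MM1S multiple myeloma cells under basal unstimulated conditions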
[5] = basal RPMI8226 viability, no added stimulus, profiling panel, cell-based, calcein-AM fluorescence, 48 h, PK04 Diversity Set (AID 1166); details: RPMI8226 myeloma viability, higher = more signal;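 also: cells grown under basal conditions without added stimulus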
[6] = basal HepG2 mitochondrial membrane potential changes, profiling panel, cell-based, JC-1 fluorescence, 24 h, 100 nL compound (AID 1167); details: higher = more signal
[7] = basal 3T3-L1 adipocyte mitochondrial potential changes, profiling panel, cell-based, JC-1 fluorescence, 3T3-L1 adipocytes, 24 h, 100 nL compound (AID 1168); details: JC-1 mitochondrial fluorescence, higher = more signal, called active from +8 up or from −8 down
[8] = basal RPMI8226 mitochondrial membrane potential changes, profiling panel, cell-based, JC-1 fluorescence, 24 h, 100 nL compound (AID 1169); details: RPMI8226 myeloma, JC-1 mitochondrial potential fluorescence, higher = more signal
[9] = basal MM1S mitochondrial membrane potential changes, profiling panel, cell-based, JC-1 fluorescence, 24 h, 100 nL compound (AID 1170); details: higher = more signal
[10] = A549 lung cancer cell viability effects, profiling panel, resazurin fluorescence, 24 h, PK04 Diversity Set (AID 1171); details: higher = more signal, called active from +8 up or from −8 down
Also: test concentration not given here.

| Structure (SMILES) | z-score [1] | z-score [2] | z-score [3] | z-score [4] | z-score [5] | z-score [6] | z-score [7] | z-score [8] | z-score [9] | z-score [10] |
| --- | --- | --- | --- | --- | --- | --- | --- | --- | --- | --- |
| C=CCC(OC(C)=O)[C@@H]1[C@@H](N(Cc2cc3ccccc3o2)C(=O)c2ccc(-c3ccccc3)cc2)c2cc(OCCCO)ccc2N1C(=O)Cc1ccc2ccccc2c1 (stereo not given in full) | 0.809 | 0.778 | 1.48 | 0.372 | -0.0122 | 1.64 | -0.211 (inactive) | -0.0273 | 0.293 | 0.483 (inactive) |
| CCCC[C@H]1C[C@@H]1[C@@H]1N(P(=O)(c2ccccc2)c2ccccc2)[C@](CO)(c2ccccc2)CC12CC2 | -2.02 | -0.0661 | -1.96 | -3.23 | -4.69 | -2.28 | -0.732 (inactive) | -0.868 | -2.86 | 0.936 (inactive) |
| CN1C(=O)C2C(C1=O)C1C=C(c3ccc(CO)cc3)C2C(C2CC2)N1Cc1cc2c(cc1Br)OCO2 (stereo not given) | 0.302 | 0.575 | 1.81 | -0.387 | -1.75 | 3.74 | 0.673 (inactive) | -0.73 | -0.565 | -1.84 (inactive) |
| CCCNC(=O)[C@@]1(C)c2ccccc2C(=O)N(Cc2cc(F)cc(C(F)(F)F)c2)[C@H]1c1ccc(CO)cc1 | -0.575 | 0.237 | -0.14 | -0.0049 | 1.18 | 2.08 | 0.224 (inactive) | 0.795 | -0.749 | 1.79 (inactive) |
| O=C1O[C@H](c2ccccc2)[C@H](c2ccccc2)N2[C@H]1[C@@H](C(=O)NC[C@H](O)c1ccccc1)[C@]1(C(=O)Nc3ccc(C#CC4(O)CCCCCC4)cc31)[C@H]2c1ccccc1OCCO | -0.509 | 0.0001 | -4.63 | -3.33 | -4.19 | -2.67 | 3.14 (inactive) | -0.99 | -2.01 | -1.39 (inactive) |
| O=C1C[C@@](C(=O)O)(c2ccc([N+](=O)[O-])cc2)[C@@H](c2ccc(CO)cc2I)N1CC12CC3CC(CC(C3)C1)C2 | -1.27 | -1.05 | -4.72 | -3.8 | -4.35 | -2.54 | -1.28 (inactive) | -0.811 | -2.41 | -1.77 (inactive) |
| COCCOC(=O)N1C(=O)[C@@]2(c3cc(C#CCC(C(=O)OC)C(=O)OC)ccc31)[C@H](c1ccccc1OCCO)N1[C@H](c3ccccc3)[C@H](c3ccccc3)OC(=O)[C@H]1[C@@H]2C(=O)Nc1nc2ccccc2s1 | 1.7 | 0.321 | 1.4 | -0.569 | -0.922 | -2.31 | 0.844 (inactive) | -0.76 | -0.578 | -0.0543 (inactive) |
| CC(C)NC(=O)[C@@H]1c2ccccc2C(=O)N(C2CCCCC2)[C@H]1c1ccc(CO)cc1 | 0.699 | -0.209 | 0.581 | -0.594 | -2.04 | 1.54 | -0.656 (inactive) | -0.811 | 0.103 | 1.08 (inactive) |
| NC(=O)NCC#Cc1ccc2c(c1)[C@]1(C(=O)N2)[C@H](C(=O)NC[C@H](O)c2ccccc2)[C@H]2C(=O)O[C@H](c3ccccc3)[C@H](c3ccccc3)N2[C@@H]1c1ccccc1OCCO | -0.321 | 1.02 | -0.252 | 0.325 | -0.636 | -1.64 | 1.34 (inactive) | -0.0808 | -1.01 | 1.02 (inactive) |
| C=C(/C(=C/C[C@@H](OC(C)=O)c1ccc(CO)o1)c1cnc2ccccc2c1)C(C)C | -0.0718 | 1.36 | -1.07 | -0.644 | -0.596 | -1.33 | -0.561 (inactive) | -0.292 | 0.335 | -1.45 (inactive) |
| O=C1OCCC/C=C\[C@H]2OC34C=CCN(CCN5CCOCC5)C(=O)[C@H]3N(CCO)C(=O)[C@@H]4C12 (stereo not given in full) | -1.18 | 1.72 | -0.615 | 1.31 | -0.832 | -0.41 | -1.21 (inactive) | -0.802 | 0.533 | -1.99 (inactive) |
| [N-]=[N+]=NCc1ccccc1C[C@]1(C(=O)NCCN2CCOCC2)N=C(c2ccc(OCCCO)cc2)O[C@H]1c1ccccc1CN=[N+]=[N-] | 0.0783 | 1.99 | 0.356 | -2.14 | -3.34 | 1.27 | -0.492 (inactive) | -0.784 | -1.65 | -0.403 (inactive) |
| O=C1C2C=CC(C(O)c3ccc(-c4ccccc4)s3)N(Nc3ccccc3F)C2C(=O)N1c1ccccc1 (stereo not given) | -1.07 | -0.0797 | -0.297 | -0.0003 | -1.3 | -2.29 | -1.57 (inactive) | -0.35 | -0.0666 | -1.7 (inactive) |
| O=C(CS)NCCCCCNC(=O)[C@H]1C[C@H]2C(=O)N[C@@H](Cc3ccccc3)C(=O)N2[C@H]1c1cccc(OCCO)c1 | 0.917 | -0.0063 | 0.585 | 0.898 | -0.156 | 1.3 | -0.0668 (inactive) | -0.736 | -0.256 | 0.363 (inactive) |
| C=C(COC)C(=O)CC[C@H](OC(=O)c1cccnc1)c1ccccc1OCCO | -0.414 | -0.751 | -1.24 | -3.3 | -3.76 | -0.952 | 0.0833 (inactive) | -0.706 | -2.25 | 0.138 (inactive) |
